Growth inhibition data for 18 compounds are collected here from PubChem BioAssay (NCI).

About 79,000 compounds went through this panel and 15% of them were active in at least one assay; those are over-represented in the sample as a whole. Values without a mark were called inactive. Rule as the data show it: active = growth inhibition above about 70%; inactive = the rest.

A short description of this test: NCI Yeast Anticancer Drug Screen. Data for the sgs1 mgt1 strain (AID 161).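 Also: 0% = growth of cultures given vehicle only.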 To be noted: S. cerevisiae sgs1 mgt1 strain, at 50.0 µM, hits give high values. Put shortly:
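This yeast growth screen uses a strain with defined DNA-repair lesions; compound-treated growth is compared with vehicle-treated growth.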
Consider `CCc1cccc(C(C)CC)c1N=C(NC(=O)c1ccccc1C(=O)NC(=Nc1c(CC)cccc1C(C)CC)SC)SC` (stereo not drawn), for which the growth inhibition was 5.3%.
As to `Cc1cccc(-c2nnc3s/c(=C\c4ccc(N(C)C)cc4)c(=O)n23)c1`, the growth inhibition is 13.4%.
With `CN(C)CC(C(N)=O)C(N)=O`, the growth inhibition is -19.8%.
Then `CC1=Nc2ccccc2NC(C)(C)C1`, with 29.5%; and `CCOC(=O)Cc1nc2ccccc2[nH]c1=O`, with 1.25%.
With `CCCCCOc1ccc2ccccc2c1`, the growth inhibition is -18.6%.
The same measure for `CCOC(=O)Cc1nnc2n(-c3ccccc3)c(=O)c3ccccc3n12`: -21.7%.
The same measure for `COc1cc(C(OC(C)=O)OC(C)=O)c(Cl)c(Cl)c1OC(C)=O`: 9.35%; for `CCCCCCCCCCCCOc1ccc(Br)cc1`: 19%.
Then `Nc1nn(CC(O)CO)c(=O)s1` (stereo not drawn), with 2.4%; and `O=C1NC(=S)S/C1=C/C=C/c1ccccc1[N+](=O)[O-]`, with -3.9%; and `COc1ccc(/C=C/C(=O)c2c(-c3ccccc3)nn(C)c(=O)c2N2CCCCC2)cc1`, with -10.8%.
As to `O=C(C[n+]1ccccc1)c1ccccc1`, the growth inhibition was -2.4%.
As to `O=C(CN1CCN(Cc2ccccc2)CC1)N1CCCn2c1nc1ccccc1c2=O`, the growth inhibition is -7.9%.
For `Clc1c2c(nc3ccccc13)CCCC2`, the growth inhibition is 49.4%.
Then `CC[n+]1ccc(-c2ccccc2)o1`, with 2.25%.
Regarding `O=c1cc(CO)oc2c3c(cc(O)c12)OCC(COC1OC(CO)C(O)C(O)C1O)=CC3` (stereo not drawn), the growth inhibition is -1.75%.
The same measure for `O=C1C2(CCCC13OC3c1ccccc1)OC2c1ccccc1` (stereo not drawn): -5.15%.
